From the supplement of paper PMC10849652
The full data set covers some 7,900 targets. This sample favours those with a hit. About 0.6% of all pairs of compound and target were hits.

Experiments:
Experiment in all cases: log2 fold change, soluble protein after heating vs DMSO (PISA); higher = thermal stabilisation; K562 cells, 10 uM, 30 min; active = over 0.2 and 3.5 SD of the protein, either way, in both replicates (recomputed)
[1] = compound: CC[C@@H]1C(=O)N(C)c2cnc(Nc3ccc(C(=O)NC4CCN(C)CC4)cc3OC)nc2N1C1CCCC1
Summary of the method: (§1)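 K562 cells at 2×10^6 cells/mL were treated for 30 min with 10 μM compound, and aliquots were heated for 3 min over 48°C-58°C before pooling. Extraction used PBS with 0.5% NP-40 at 4°C, and soluble protein was the supernatant after 21,000xg for 90 min, measured by TMTpro 16plex LC-MS/MS with channel sums equalised. Thermal stability values, relative to control samples and from duplicates, are log2 fold changes.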

[2] = compound: CC[C@H](C)N1C=C(C2=C(C=C(C=C21)C3=CN=C(C=C3)N4CCNCC4)C(=O)NCC5=C(C=C(NC5=O)C)C)C
Summary of the method: as §1

epoxomicin = compound: CC[C@H](C)[C@@H](C(=O)N[C@@H]([C@@H](C)O)C(=O)N[C@@H](CC(C)C)C(=O)[C@]1(CO1)C)NC(=O)[C@H]([C@@H](C)CC)N(C)C(=O)C [epoxomicin]
Summary of the method: as §1

[3] = compound: CCn1c(C(=O)N(C2CC2)C2CC2)cc2c3c(ncn3C)c(Nc3cc(C)n(C)n3)nc21
Summary of the method: as §1

[4] = compound: CN(C)CC(=O)Nc1ccc2[nH]c(=O)c3ccccc3c2c1
Summary of the method: as §1

rosiglitazone = compound: CN(CCOC1=CC=C(C=C1)C[C@H]2C(=O)NC(=O)S2)C3=CC=CC=N3 (racemic) [rosiglitazone]
Summary of the method: as §1

[5] = compound: CN1C2=C(C3=C1C(=O)N(N=C3)CC4=CC(=CC=C4)N)SC(=C2)S(=O)C
Summary of the method: as §1

saracatinib = compound: CN1CCN(CCOc2cc(OC3CCOCC3)c3c(Nc4c(Cl)ccc5c4OCO5)ncnc3c2)CC1 [saracatinib]
Summary of the method: as §1

sotrastaurin = compound: CN1CCN(c2nc(C3=C(c4c[nH]c5ccccc45)C(=O)NC3=O)c3ccccc3n2)CC1 [sotrastaurin]
Summary of the method: as §1

alvocidib = compound: CN1CC[C@H](c2c(O)cc(O)c3c(=O)cc(-c4ccccc4Cl)oc23)[C@H](O)C1 [alvocidib]
Summary of the method: as §1

Tubastatin A = compound: CN1CCc2c(c3ccccc3n2Cc2ccc(C(=O)NO)cc2)C1 [Tubastatin A]
Summary of the method: as §1

[6] = compound: CNC(=O)C1=CC=CC=C1NC2=NC(=NC=C2Cl)NC3=C(C=C(C=C3)N4CCOCC4)OC
Summary of the method: as §1

defactinib = compound: CNC(=O)c1ccc(Nc2ncc(C(F)(F)F)c(NCc3nccnc3N(C)S(C)(=O)=O)n2)cc1 [defactinib]
Summary of the method: as §1

rucaparib = compound: CNCc1ccc(-c2[nH]c3cc(F)cc4c3c2CCNC4=O)cc1 [rucaparib]
Summary of the method: as §1

[7] = compound: CNc1nc(-c2ccc3c(N)n[nH]c3c2)cc(N2C[C@@H](C(=O)NC3CCCCC3)CC[C@H]2C)n1
Summary of the method: as §1

encorafenib = compound: COC(=O)N[C@@H](C)CNc1nccc(-c2cn(C(C)C)nc2-c2cc(Cl)cc(NS(C)(=O)=O)c2F)n1 [encorafenib]
Summary of the method: as §1

[8] = compound: COC(=O)[C@H](CCSC)NC(=O)C1=C(C=C(C=C1)NC[C@H](CS)N)C2=CC=CC=C2
Summary of the method: as §1

[9] = compound: CCn1cc(-c2ccnc3[nH]c(-c4cccc(CN(C)C)c4)cc23)c(-c2ccc(NC(=O)N(C)C)cc2)n1
Summary of the method: as §1

[10] = compound: CN1CCC(CNc2ccc3ncc(-c4cccc(OC(F)(F)F)c4)n3n2)CC1
Summary of the method: as §1

volasertib = compound: CC[C@@H]1C(=O)N(C)c2cnc(Nc3ccc(C(=O)N[C@H]4CC[C@H](N5CCN(CC6CC6)CC5)CC4)cc3OC)nc2N1C(C)C [volasertib]
Summary of the method: as §1

Measured: log2 fold change

SLC35B1 isoform 2 (UniProt P78383)
inactive: [1] 0.123 | [2] -0.017 | epoxomicin 0.066 | [3] 0.001 | [4] 0.075 | rosiglitazone 0.044 | [5] -0.111 | saracatinib 0.036 | sotrastaurin -0.03 | alvocidib 0.031 | Tubastatin A 0.037 | [6] -0.003 | defactinib 0.026 | rucaparib -0.051 | [7] 0.011 | encorafenib 0.132 | [8] -0.127

SREBF1 isoform 4 (UniProt P36956)
UniProt P36956, sequence (P36956 whole entry, looked up): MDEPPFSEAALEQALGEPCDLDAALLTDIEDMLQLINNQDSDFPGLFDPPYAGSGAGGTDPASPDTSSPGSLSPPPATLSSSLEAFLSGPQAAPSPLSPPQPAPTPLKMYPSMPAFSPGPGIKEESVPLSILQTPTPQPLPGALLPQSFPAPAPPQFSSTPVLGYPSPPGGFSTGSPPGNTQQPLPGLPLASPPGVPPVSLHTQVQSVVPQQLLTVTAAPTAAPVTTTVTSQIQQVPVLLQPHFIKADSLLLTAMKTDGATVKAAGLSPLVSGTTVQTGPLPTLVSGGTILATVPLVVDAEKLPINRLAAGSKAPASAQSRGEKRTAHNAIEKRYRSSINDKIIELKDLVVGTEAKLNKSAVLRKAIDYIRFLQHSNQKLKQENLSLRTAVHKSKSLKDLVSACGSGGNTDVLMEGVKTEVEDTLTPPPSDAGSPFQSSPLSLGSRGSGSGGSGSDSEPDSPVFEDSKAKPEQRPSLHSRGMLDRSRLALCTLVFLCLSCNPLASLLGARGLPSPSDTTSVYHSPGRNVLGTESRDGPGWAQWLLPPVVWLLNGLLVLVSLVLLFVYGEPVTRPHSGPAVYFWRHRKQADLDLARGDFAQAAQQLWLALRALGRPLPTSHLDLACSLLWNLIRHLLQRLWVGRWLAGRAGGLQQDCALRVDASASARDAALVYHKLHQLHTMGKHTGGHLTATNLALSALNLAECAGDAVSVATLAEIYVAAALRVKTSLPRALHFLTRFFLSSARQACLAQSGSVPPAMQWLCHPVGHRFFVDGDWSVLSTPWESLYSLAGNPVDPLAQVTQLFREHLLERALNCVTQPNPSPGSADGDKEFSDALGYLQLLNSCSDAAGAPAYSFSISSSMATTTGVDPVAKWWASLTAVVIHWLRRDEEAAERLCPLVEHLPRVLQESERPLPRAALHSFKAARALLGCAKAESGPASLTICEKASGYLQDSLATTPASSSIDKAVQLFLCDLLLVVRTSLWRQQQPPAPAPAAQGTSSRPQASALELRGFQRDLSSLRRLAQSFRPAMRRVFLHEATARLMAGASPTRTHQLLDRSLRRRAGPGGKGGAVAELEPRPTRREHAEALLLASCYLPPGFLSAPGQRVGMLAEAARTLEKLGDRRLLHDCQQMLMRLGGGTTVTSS
inactive: [1] -0.511 | epoxomicin -0.035 | [3] -0.047 | rosiglitazone 0.025 | [5] 0.198 | saracatinib 0.077 | [6] 0.033 | rucaparib -0.164 | [7] 0.045 | encorafenib 0.044

SSBP4 (UniProt U3KPY3)
inactive: [4] 0.049 | defactinib -0.189 | [8] -0.121

SLC44A2 isoform 2 (UniProt Q8IWA5)
inactive: [1] 0.2 | [2] 0 | epoxomicin 0.053 | [3] 0.014 | [9] -0.105 | [4] -0.048 | rosiglitazone -0.016 | [5] -0.154 | [10] 0.259 | saracatinib 0.104 | sotrastaurin 0.056 | alvocidib -0.051 | Tubastatin A -0.053 | [6] -0.055 | defactinib -0.137 | rucaparib -0.044 | [7] 0.043 | encorafenib -0.125 | [8] 0.02

STARD3 (UniProt Q14849)
active: [10] -0.386
inactive: volasertib 0.115 | [2] 0.091 | epoxomicin -0.019 | [3] 0.053 | [9] 0.039 | [4] -0.037 | rosiglitazone 0.024 | [5] -0.064 | saracatinib -0.043 | sotrastaurin -0.028 | alvocidib 0.035 | Tubastatin A 0.013 | [6] -0.02 | defactinib -0.035 | [7] 0.028 | [8] -0.014

SYNE1 (UniProt Q8NF91)
inactive: [1] -0.01 | [2] -0.048 | epoxomicin 0.047 | [3] -0.142 | [9] -0.113 | [4] 0.042 | rosiglitazone 0.031 | [5] 0.051 | [10] -0.208 | saracatinib -0.054 | sotrastaurin -0.086 | alvocidib 0.011 | Tubastatin A 0.193 | [6] -0.14 | defactinib -0.092 | rucaparib -0.039 | [7] 0.045 | encorafenib -0.101 | [8] 0.076

SP2 (UniProt Q02086)
UniProt Q02086, sequence (Q02086 whole entry, looked up): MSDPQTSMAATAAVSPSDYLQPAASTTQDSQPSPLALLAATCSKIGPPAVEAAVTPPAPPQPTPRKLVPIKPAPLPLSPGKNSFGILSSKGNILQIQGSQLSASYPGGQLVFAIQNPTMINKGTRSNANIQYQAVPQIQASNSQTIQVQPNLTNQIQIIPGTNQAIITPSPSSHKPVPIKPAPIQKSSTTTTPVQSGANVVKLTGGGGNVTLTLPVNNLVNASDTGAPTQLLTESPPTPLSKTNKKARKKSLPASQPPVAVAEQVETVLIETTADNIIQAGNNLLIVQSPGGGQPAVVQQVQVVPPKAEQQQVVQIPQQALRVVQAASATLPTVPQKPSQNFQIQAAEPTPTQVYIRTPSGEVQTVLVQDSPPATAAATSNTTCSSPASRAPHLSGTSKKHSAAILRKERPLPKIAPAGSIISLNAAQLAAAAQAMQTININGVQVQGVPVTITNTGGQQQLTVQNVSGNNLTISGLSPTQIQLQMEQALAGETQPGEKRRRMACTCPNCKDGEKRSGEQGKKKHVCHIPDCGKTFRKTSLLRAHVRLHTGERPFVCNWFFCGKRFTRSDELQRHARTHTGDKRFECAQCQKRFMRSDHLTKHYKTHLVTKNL
inactive: [1] -0.289 | [5] 0.372 | saracatinib 0.09 | sotrastaurin 0.091 | rucaparib 0.324 | [7] -0.132 | encorafenib -0.025

TDP1 (UniProt Q9NUW8)
UniProt Q9NUW8, sequence (Q9NUW8 whole entry, looked up): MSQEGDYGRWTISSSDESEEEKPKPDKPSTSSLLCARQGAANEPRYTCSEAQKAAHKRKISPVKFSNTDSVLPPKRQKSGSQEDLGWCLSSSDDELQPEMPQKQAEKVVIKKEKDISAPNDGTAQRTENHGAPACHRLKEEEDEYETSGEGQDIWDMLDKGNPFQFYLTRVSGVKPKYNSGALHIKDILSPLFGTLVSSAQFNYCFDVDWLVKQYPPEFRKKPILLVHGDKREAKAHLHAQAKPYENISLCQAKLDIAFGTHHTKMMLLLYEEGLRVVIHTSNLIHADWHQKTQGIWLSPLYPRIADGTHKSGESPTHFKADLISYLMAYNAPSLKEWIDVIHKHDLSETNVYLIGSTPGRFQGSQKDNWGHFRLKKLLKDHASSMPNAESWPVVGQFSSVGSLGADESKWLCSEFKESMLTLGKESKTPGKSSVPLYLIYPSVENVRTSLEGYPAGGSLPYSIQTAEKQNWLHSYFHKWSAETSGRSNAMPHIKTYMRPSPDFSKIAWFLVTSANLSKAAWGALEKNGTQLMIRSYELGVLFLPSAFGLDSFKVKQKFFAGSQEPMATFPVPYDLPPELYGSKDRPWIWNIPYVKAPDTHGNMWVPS
inactive: [3] -0.11 | alvocidib -0.028 | [6] -0.041

SPIN4 (UniProt Q56A73)
inactive: [3] 0.291 | [6] -0.199

SUPT5H isoform 2 (UniProt O00267)
inactive: [4] 0.149 | defactinib -0.005 | [8] -0.058

TK1 (UniProt K7ERV3)
inactive: volasertib 0.055 | [2] -0.163 | epoxomicin 0.007 | [9] -0.014 | [4] 0.084 | rosiglitazone 0.035 | [5] -0.024 | [10] 0.005 | saracatinib 0.037 | sotrastaurin 0.011 | alvocidib -0.009 | Tubastatin A -0.013 | defactinib 0 | [7] -0.058 | [8] -0.003

SNRK (UniProt Q9NRH2)
UniProt Q9NRH2, sequence (Q9NRH2 whole entry, looked up): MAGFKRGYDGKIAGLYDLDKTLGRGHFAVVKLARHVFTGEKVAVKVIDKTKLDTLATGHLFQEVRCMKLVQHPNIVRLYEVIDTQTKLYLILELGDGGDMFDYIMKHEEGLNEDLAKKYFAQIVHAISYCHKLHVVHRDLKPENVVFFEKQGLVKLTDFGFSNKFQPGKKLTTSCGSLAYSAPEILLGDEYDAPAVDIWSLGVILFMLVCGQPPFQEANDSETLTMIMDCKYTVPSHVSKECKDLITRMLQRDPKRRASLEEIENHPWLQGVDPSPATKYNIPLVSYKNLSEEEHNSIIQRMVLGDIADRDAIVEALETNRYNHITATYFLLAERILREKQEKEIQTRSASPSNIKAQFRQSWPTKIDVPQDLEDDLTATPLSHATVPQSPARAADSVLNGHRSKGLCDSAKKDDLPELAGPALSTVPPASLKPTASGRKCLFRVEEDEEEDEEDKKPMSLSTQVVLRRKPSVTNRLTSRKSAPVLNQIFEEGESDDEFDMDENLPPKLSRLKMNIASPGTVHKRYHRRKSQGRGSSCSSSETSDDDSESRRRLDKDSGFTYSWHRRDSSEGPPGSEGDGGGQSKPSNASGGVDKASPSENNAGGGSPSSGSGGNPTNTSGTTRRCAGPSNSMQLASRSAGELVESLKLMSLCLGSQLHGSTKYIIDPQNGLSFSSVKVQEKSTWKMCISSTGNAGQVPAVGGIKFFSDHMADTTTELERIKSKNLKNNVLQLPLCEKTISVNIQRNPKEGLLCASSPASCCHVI
inactive: [1] -0.157 | volasertib -0.085 | [5] -0.011 | saracatinib -0.092 | sotrastaurin 0.003 | rucaparib -0.099 | [7] 0.011 | encorafenib 0.002

SLC46A1 (UniProt Q96NT5)
UniProt Q96NT5, sequence (Q96NT5 whole entry, looked up): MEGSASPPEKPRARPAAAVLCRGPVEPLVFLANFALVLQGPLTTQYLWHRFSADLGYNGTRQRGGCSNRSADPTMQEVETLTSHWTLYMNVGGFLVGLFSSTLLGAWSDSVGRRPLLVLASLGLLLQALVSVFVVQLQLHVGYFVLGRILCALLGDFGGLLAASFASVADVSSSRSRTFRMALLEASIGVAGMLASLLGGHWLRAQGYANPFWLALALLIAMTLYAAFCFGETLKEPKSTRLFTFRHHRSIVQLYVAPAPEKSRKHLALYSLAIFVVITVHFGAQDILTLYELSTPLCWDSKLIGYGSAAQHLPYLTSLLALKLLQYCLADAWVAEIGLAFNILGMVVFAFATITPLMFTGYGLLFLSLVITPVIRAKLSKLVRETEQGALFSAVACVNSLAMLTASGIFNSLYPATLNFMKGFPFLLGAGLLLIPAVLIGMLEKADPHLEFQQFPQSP
inactive: [1] 0.156 | [3] -0.072 | [9] -0.072 | [4] -0.041 | [10] 0.087 | alvocidib 0.193 | Tubastatin A 0.067 | [6] 0.085 | defactinib 0.034 | rucaparib -0.081 | encorafenib -0.051 | [8] -0.011

SMDT1 (UniProt Q9H4I9)
UniProt Q9H4I9, sequence (Q9H4I9 whole entry, looked up): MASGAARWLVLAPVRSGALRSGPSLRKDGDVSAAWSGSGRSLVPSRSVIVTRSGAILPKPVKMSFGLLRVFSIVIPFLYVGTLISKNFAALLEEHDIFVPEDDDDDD
inactive: [1] 0.08 | epoxomicin -0.064 | [9] -0.044 | [4] 0.108 | rosiglitazone -0.037 | [5] 0.028 | [10] 0.01 | saracatinib 0.092 | sotrastaurin -0.077 | alvocidib -0.005 | Tubastatin A 0.035 | defactinib 0.014 | rucaparib 0.057 | [7] -0.064 | encorafenib 0.011 | [8] 0.003

SLC35B4 (UniProt Q969S0)
inactive: [1] -0.003 | [2] -0.041 | epoxomicin 0.044 | [3] 0.042 | [4] -0.134 | rosiglitazone 0.005 | sotrastaurin 0.012 | Tubastatin A 0.014 | [6] 0.046 | defactinib 0.086 | rucaparib 0.036 | encorafenib -0.015 | [8] -0.146

TBC1D2 (UniProt Q9BYX2)
UniProt Q9BYX2, sequence (Q9BYX2 whole entry, looked up): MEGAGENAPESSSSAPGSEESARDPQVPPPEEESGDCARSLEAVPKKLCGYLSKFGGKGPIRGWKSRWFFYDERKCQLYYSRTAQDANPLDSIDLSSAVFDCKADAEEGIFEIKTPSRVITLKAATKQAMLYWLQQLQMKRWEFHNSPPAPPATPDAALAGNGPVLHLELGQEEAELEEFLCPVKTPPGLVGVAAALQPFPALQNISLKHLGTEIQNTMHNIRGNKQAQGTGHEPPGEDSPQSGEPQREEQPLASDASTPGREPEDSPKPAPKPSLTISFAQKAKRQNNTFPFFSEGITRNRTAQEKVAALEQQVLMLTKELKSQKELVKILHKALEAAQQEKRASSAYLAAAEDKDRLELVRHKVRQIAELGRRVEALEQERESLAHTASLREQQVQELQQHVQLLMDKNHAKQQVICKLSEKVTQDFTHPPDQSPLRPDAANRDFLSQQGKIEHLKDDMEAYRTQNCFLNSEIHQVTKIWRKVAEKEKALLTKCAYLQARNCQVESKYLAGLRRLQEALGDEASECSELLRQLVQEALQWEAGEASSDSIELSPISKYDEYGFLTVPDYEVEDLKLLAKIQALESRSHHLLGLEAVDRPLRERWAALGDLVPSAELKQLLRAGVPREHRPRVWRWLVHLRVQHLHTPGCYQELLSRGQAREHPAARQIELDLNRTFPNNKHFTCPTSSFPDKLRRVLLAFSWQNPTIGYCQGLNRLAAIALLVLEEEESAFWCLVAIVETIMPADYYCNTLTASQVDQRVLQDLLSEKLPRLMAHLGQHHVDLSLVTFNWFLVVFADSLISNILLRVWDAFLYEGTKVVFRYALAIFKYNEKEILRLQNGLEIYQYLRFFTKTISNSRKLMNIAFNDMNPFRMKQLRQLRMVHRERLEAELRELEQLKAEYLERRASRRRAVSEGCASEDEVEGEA
inactive: [1] -0.055 | epoxomicin -0.238 | [9] 0.087 | [10] -0.019 | rucaparib 0.264 | encorafenib 0.122

THAP9 (UniProt Q9H5L6)
inactive: [2] -0.167 | rosiglitazone 0.008 | [5] -0.039 | saracatinib 0.039 | alvocidib -0.087 | [7] 0.186

STK17B (UniProt O94768)
UniProt O94768, sequence (O94768 whole entry, looked up): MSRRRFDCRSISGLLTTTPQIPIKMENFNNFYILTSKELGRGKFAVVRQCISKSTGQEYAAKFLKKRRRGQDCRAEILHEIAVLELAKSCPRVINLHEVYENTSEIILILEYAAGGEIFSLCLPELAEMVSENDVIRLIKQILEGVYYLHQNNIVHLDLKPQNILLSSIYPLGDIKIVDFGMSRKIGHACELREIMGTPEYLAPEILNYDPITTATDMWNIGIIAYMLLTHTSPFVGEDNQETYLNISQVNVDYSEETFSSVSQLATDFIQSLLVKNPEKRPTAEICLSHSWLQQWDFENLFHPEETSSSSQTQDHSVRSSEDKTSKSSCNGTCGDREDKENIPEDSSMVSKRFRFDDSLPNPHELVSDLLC
inactive: [3] -0.099 | rosiglitazone 0.07
active: [6] -1.03

TAF6L (UniProt Q9Y6J9)
inactive: [2] 0.118 | [3] -0.179 | [9] -0.04 | [5] 0.081 | [10] -0.126 | saracatinib 0.148 | sotrastaurin -0.2 | alvocidib -0.055 | Tubastatin A -0.012 | [6] -0.044 | [7] 0.035
active: volasertib -0.537

TCOF1 isoform 6 (UniProt Q13428)
inactive: [1] 0.04 | [2] -0.132 | [3] -0.039 | [4] -0.219 | rosiglitazone -0.173 | sotrastaurin -0.094 | alvocidib 0.104 | Tubastatin A -0.103 | [6] -0.149 | defactinib 0.027 | rucaparib -0.022 | encorafenib 0.162 | [8] -0.053

SYK (UniProt P43405)
inactive: volasertib 0.196 | epoxomicin 0.022 | [3] -0.021 | [4] -0.085 | rosiglitazone -0.006 | [5] -0.052 | saracatinib -0.151 | alvocidib -0.168 | Tubastatin A 0.355 | [6] -0.113 | defactinib 0.249 | rucaparib 0.258 | [7] 0.03 | encorafenib 0.112 | [8] -0.012
